The source of these data is PubChem BioAssay (Tox21).

Molecules are shown by their SMILES. A number with no mark means an inactive call. Records with an inconclusive call do not appear. The source made the active and inactive calls. Unless noted, the call rests on the fitted dose curve; in most records, active means well fitted curve in the direction sought with a large enough effect in the repeat runs; inconclusive means weak or mixed curves; inactive means no such curve, though single readings can be large; an effect the other way counts as inactive or inconclusive.

Experiment [1] can be described thus: qHTS assay to identify small molecule HDAC inhibitors (AID 1259364). Further: top concentration of the series differs between compounds; nearly all actives have a fitted effect of over 45% in size. The procedure, abridged:
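Wild-type HCT-116 cells, plated overnight at 37 C, exposed to compounds 2 hr at 37 C; luminogenic HDAC-Glo substrate then added 30 min at room temperature. Luminescence reports relative endogenous class I/II HDAC activity.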
Background: Quantitative high-throughput screening tests each substance at several concentrations.

Experiment [2] in a line: qHTS assay to identify small molecule HDAC inhibitors - cell viability counter screen (AID 1259365). Further: series mostly up to about 92 µM; nearly all actives have a fitted effect of over 50% in size. The procedure, abridged: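 CellTiter-Glo luminescence (30 min, room temperature) reported viability after a 2 h compound exposure at 37 C. Cells: wild-type HCT-116, 1,500 per well, seeded the night before.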
Experiment [3] in a line: qHTS assay to identify small molecule agonists of the sonic hedgehog signaling (Shh) pathway (AID 1259368; calls by dose curve;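 further: NIH/3T3-derived 3T3Gli1-Luc cells carrying a stable Gli1-driven firefly luciferase reporter; series mostly up to about 92 µM; nearly all actives have a fitted effect of over 15% in size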). The procedure, abridged:
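NIH/3T3-derived 3T3Gli1-Luc cells with stably integrated Gli1-driven firefly luciferase, 2,000 cells/well, compounds added after 4 hr. Incubated 24 hr at 37C, 5% CO2; luminescence read after 30 min with luciferase reagent at room temperature.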

Experiment [4] concerns the target Estrogen receptor beta (Homo sapiens) (UniProt Q92731). The experiment can be described thus: qHTS assay to identify small molecule agonists of the estrogen receptor beta (ER-beta) signaling pathway (AID 1259377; active means well fitted activation curve with a large enough effect in the signal ratio in the repeat runs, not every such curve was filed as active; the % refers to the signal ratio; further: potency means the concentration at half of the fitted maximal effect). Summed up:
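Ratiometric beta-lactamase FRET read-out came after 2 h substrate loading at room temperature. It followed 16 h compound treatment at 37C of GripTite HEK293T cells carrying a UAS-bla reporter, plated in 2% charcoal-stripped FBS medium.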

The nature of experiment [5]: qHTS assay to identify small molecule antagonists of the sonic hedgehog signaling (Shh) pathway - cell viability counter screen (AID 1259367). Further: nearly all actives have a fitted effect of over 55% in size. Further: potency means the concentration at half of the fitted maximal effect. The procedure, abridged:
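NIH/3T3-derived Gli1-Luc reporter cells (2,000 per well) rested 4 hr at 37 C, then received DMSO compounds plus conditioned medium. After 23 hr of treatment, CellTiter-Fluor was added for 1 hr at 37C and fluorescence read.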

Experiment [6] is described as follows: qHTS assay to identify small molecule antagonists of the sonic hedgehog signaling (Shh) pathway (AID 1259369; calls by dose curve; further: nearly all actives have a fitted effect of over 45% in size; further: potency means the concentration at half of the fitted maximal effect). The procedure, abridged:
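NIH/3T3-derived Gli1-Luc reporter cells plated 4 h, dosed with compound, then stimulated with conditioned medium for 24 h at 37 C. Firefly luciferase luminescence read after 30 min with detection reagent at room temperature.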

Experiment [7] can be described thus: qHTS assay to identify small molecule agonists of the sonic hedgehog signaling (Shh) pathway - cell viability counter screen (AID 1259366). Further: nearly all actives have a fitted effect of over 50% in size. Further: potency means the concentration at half of the fitted maximal effect. The procedure, abridged:
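Cytotoxicity counter screen: CellTiter-Fluor reagent added after 23 h compound exposure, then 1 h at 37C and fluorescence read. Cells were 3T3 Gli1-Luc, seeded 2,000 per well and dosed 4 h post-plating.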

Chain of Estrogen receptor beta (Homo sapiens) (Q92731 whole entry, looked up): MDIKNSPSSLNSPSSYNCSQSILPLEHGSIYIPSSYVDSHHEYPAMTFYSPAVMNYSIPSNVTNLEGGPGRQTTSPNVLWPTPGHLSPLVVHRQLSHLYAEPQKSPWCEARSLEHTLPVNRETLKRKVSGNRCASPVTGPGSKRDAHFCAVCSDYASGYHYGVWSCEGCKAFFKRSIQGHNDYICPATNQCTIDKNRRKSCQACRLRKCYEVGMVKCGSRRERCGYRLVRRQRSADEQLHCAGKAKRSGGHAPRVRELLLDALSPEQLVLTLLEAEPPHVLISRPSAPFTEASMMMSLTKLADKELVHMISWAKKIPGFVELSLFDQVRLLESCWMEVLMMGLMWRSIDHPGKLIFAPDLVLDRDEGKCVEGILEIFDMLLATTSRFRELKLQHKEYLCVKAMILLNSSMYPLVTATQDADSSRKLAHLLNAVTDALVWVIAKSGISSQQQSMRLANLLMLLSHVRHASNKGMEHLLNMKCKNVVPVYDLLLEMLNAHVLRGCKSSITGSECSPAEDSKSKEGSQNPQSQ

On to `Cc1cccc(C)c1NC(=O)CN1CCN(CCCC(c2ccc(F)cc2)c2ccc(F)cc2)CC1`, for which the Potency result in experiment [1], in experiment [2], in experiment [3] and in experiment [4] was “inactive” each time.
As for `CCC1(c2cnc[nH]2)Cc2ccccc2C1`, the Potency entry in experiment [1], in experiment [2], in experiment [5], in experiment [3] and in experiment [6] was “inactive” in each case.
In the case of `[O]=[Zr]`, the Potency entry in experiment [1], in experiment [2], in experiment [5], in experiment [3] and in experiment [6] was “inactive” throughout.
In the case of `COc1cccc(CCc2ccccc2OCC(CN(C)C)OC(=O)CCC(=O)O)c1` (configuration not stated), the Potency result in experiment [1], in experiment [2], in experiment [5] and in experiment [3] was “inactive” each time. The Potency in experiment [6] is 16.8 µM (active).
Turning to `CCCCCCCCCCCC(=O)N(CC)CC`, the Potency entry in experiment [1], in experiment [2], in experiment [5], in experiment [3] and in experiment [6] was “inactive” in each case.
Regarding `C=CC(C)C#N` (configuration not stated), the Potency entry in experiment [1], in experiment [2], in experiment [5], in experiment [3] and in experiment [6] was “inactive” each time.
Take `Cc1c(C)n(Cc2ccccc2)c2ccc(C(=O)OCCN(C)C)cc12`: the Potency entry in experiment [2], in experiment [5], in experiment [3] and in experiment [4] was “inactive” throughout. Further, the Potency in experiment [6] is 6.68 µM (active).
As for `CN1[C@@H]2CC[C@@H]1CC(OC(=O)C(CO)c1ccccc1)C2` (some centres not stated), the Potency result in experiment [1], in experiment [2], in experiment [7], in experiment [5] and in experiment [6] was “inactive” each time.
For `Cc1ccc2ccc3cccc4ccc1c2c34`, the Potency result in experiment [1], in experiment [2], in experiment [5], in experiment [3], in experiment [6] and in experiment [4] was “inactive” in each case.
For the compound `CC1=C(/C=C/C(C)=C/C=C/C(C)=C\C=O)C(C)(C)CCC1`, the Potency result in experiment [1], in experiment [2], in experiment [3] and in experiment [4] was “inactive” in each case. Moreover, the Potency in experiment [6] is 25.8 µM (active).
As to `C=CC(=C)CCC=C(C)C`, the Potency entry in experiment [1], in experiment [2], in experiment [5], in experiment [3], in experiment [6] and in experiment [4] was “inactive” throughout.
For `CCOC(=O)CN`, the Potency result in experiment [1], in experiment [2], in experiment [5], in experiment [3] and in experiment [6] was “inactive” each time.
With `C=CCCCCCCC=C`, the Potency entry in experiment [1], in experiment [2] and in experiment [3] was “inactive” throughout. For the same compound, the Potency in experiment [6] was 30.7 µM (active).
As for `CCCCCCC(C)OC(=O)COc1nc(F)c(Cl)c(N)c1Cl` (configuration not stated), the Potency result in experiment [1], in experiment [5], in experiment [3] and in experiment [6] was “inactive” each time.
As to `Oc1ccc(-c2ccc(O)cc2)cc1`, the Potency entry in experiment [2] and in experiment [3] was “inactive” each time. Besides, the Potency in experiment [6] is 6.15 µM (active); in experiment [4], 2.75 µM (active).
Regarding `CCN(CC)c1ccc(N)cc1`, the Potency result in experiment [1], in experiment [2] and in experiment [3] was “inactive” in each case. In addition, the Potency is 35.3 µM (active) in experiment [7] and 4.99 µM (active) in experiment [6].
Regarding `Cc1nc(Nc2ncc(C(=O)Nc3c(C)cccc3Cl)s2)cc(N2CCN(CCO)CC2)n1`, the Potency result in experiment [1], in experiment [2], in experiment [3], in experiment [6] and in experiment [4] was “inactive” each time. Moreover, in experiment [7], the Potency was 0.075 µM (active).
In the case of `CC1CCCNC1` (configuration not stated), the Potency entry in experiment [1], in experiment [2], in experiment [3] and in experiment [4] was “inactive” in each case. For the same compound, the Potency in experiment [5] was 42.4 µM (active); in experiment [6], 26.7 µM (active).
As to `O=Nc1ccc(NO)cc1`, the Potency result in experiment [2] was “inactive”. Besides, the Potency in experiment [6] was 14.2 µM (active).
Consider `CC(C)(C)CC(C)(C)c1ccccc1O`, for which the Potency result in experiment [1] and in experiment [3] was “inactive” each time. The values for the Potency in experiment [7], in experiment [5] and in experiment [6] were 54.8 µM (active), 48.8 µM (active) and 27.4 µM (active), respectively.
For `Cc1occc1SSc1ccoc1C`, the Potency entry in experiment [1], in experiment [2], in experiment [7], in experiment [5], in experiment [3] and in experiment [4] was “inactive” throughout.
Regarding `CCCCCCC(C)Nc1ccc(Nc2ccccc2)cc1` (configuration not stated), the Potency result in experiment [1], in experiment [2], in experiment [3] and in experiment [4] was “inactive” in each case. Also, in experiment [6], the Potency was 27.3 µM (active).
On to `CC(=O)OC(OC(C)=O)c1ccc([N+](=O)[O-])o1`, for which, in experiment [1], the Potency result is “inactive”. Further, the Potency in experiment [7] was 22.1 µM (active); in experiment [5] it was 24.8 µM (active); in experiment [6], 8.78 µM (active).
As for `Cc1cccc(Br)c1`, the Potency result in experiment [1], in experiment [2], in experiment [7] and in experiment [3] was “inactive” each time. In addition, in experiment [6], the Potency was 27.4 µM (active).
